Records with an inconclusive call do not appear. A call without a number means that no potency is given here. Active and inactive are the calls of the source. Unless noted, calls follow the shape of the dose curve; as a rule, active = well fitted curve in the direction sought with a large enough effect; inconclusive = small, poorly fitted or top-dose-only effect, or another doubt; inactive = no such curve, though single readings can be large; an effect the other way counts as inactive or inconclusive.
Key:
[1] = P-glycoprotein substrates identified in KB-8-5-11 adenocarcinoma cell line, qHTS therapeutic library screen (AID 1346987); also: nearly all actives have a fitted effect of over 65% in size; also: potency is read from the fitted curve at half-maximal effect
Summary of the method: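 Compounds are pinned in dose-response onto KB-8-5-11 cells (500 cells/well, colchicine-free medium) and left 72 h at 37 degree C. CellTiter-Glo luminescence then yields AC50 values.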

[2] = biological target: Glutathione peroxidase 1 (Homo sapiens) (UniProt P07203); assay: Primary qHTS Assay for Inhibitors of Recombinant Selenoprotein Glutathione Peroxidase 1 (GPX1) (AID 1845191); also: nearly all actives have a fitted effect of over 65% in size
Summary of the method: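 GR-coupled readout: NADPH consumption tracked by fluorescence, ex 340/em 450 nm, at t=0 and after 15 min at RT. Final mix 10 nM GPX1, 1 mM GSH, 0.5 mM CHP, 0.5 mM NADPH, 100 nM GR, 0.01% BSA, following 30 min enzyme–compound preincubation.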

[3] = biological target: Atrial natriuretic peptide receptor 1 (Homo sapiens) (UniProt P16066); assay: Natriuretic polypeptide receptor (hNpr1) antagonism - Pilot CMLD screen (AID 1347052; calls by dose curve;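 also: HEK293 cells with hNpr1 stimulated by hNppA peptide at 0.1 nM; cGMP level read as GloSensor luciferase luminescence after agonist stimulation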)
[4] = High Content Imaging Cell-Based qHTS for Inhibitors of the mTORC1 Signaling Pathway in MEF Cells (AID 2667); also: potency is read from the fitted curve at half-maximal effect;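 as to activity change, negative = inhibition: Tsc2-/- p53-/- MEFs stably re-expressing wild-type Tsc2 exposed 24 h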
Summary of the method: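 Read-out is the share of phospho-rpS6-positive cells per well, from Hoechst-normalized Alexa-488 Ser235/236 staining imaged on IN Cell. Cells: WT Tsc2-expressing Tsc2-/-, p53-/- MEFs exposed to compound for 24 hrs.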

[5] = biological target: Ubiquitin carboxyl-terminal hydrolase 2 (Homo sapiens) (UniProt O75604); assay: qHTS Validation Assay for Inhibitors of Ubiquitin-specific Protease USP2a Using CHOP2 as the Reporter (AID 463106); also: potency is read from the fitted curve at half-maximal effect
Summary of the method: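 Fluorescence read-out at Ex 485nm/Em 531nm after 60min RT, following addition of 25nM Ub-CHOP2 plus 25nM reporter substrate to USP2 core (10nM) pretreated 30min with compound. Data normalized to NEM full inhibition; concentration-response curves fitted.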

[6] = biological target: Tumor susceptibility gene 101 protein (Homo sapiens) (UniProt Q99816); assay: qHTS Validation Assay for Iinhibitors of HIV-1 Budding by Blocking the Interaction of PTAP/TSG101 (AID 485342; calls by dose curve)
Summary of the method: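 Tsg101 binding domain (10 uM final) in pH 7.5 HEPES/NaCl/Tween 20/EDTA/TCEP buffer was mixed with pin-transferred compounds, then FITC-labeled PTAP peptide (50 nM final) was added; after 20 min at r.t., fluorescence polarization was read.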

[7] = biological target: Beta-2 adrenergic receptor (Homo sapiens) (UniProt P07550); assay: qHTS validation assay of beta-arrestin-biased ligands of beta2-adrenergic receptor (AID 485366)
Summary of the method: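 Agonism was measured as beta-arrestin recruitment to recombinant beta2-AR, releasing tTA to drive luciferase. Cells were exposed for 18 hr at 37 degrees C to a series up to 46 microM. %Activity from corrected luminescence gave concentration-response curves.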

[8] = biological target: Methanococcus maripaludis chaperonin (MmCpn) (UniProt Q6LX38); assay: High-Throughput Screening for Modulators of Cytosolic Chaperonin Activity: MmCpn Primary Screen (AID 488978);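 also: 50 nM MmCpn enzyme hydrolysing 30 µM ATP at 37 °C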
Summary of the method: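 MmCpn (50 nM final) was preincubated with compound 5 min at RT, then 30 uM ATP (final) was added and the reaction ran 10 min at 37C. ADP produced was detected by Transcreener HTRF (ex 320 nm; em 590/665 nm).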

[9] = Nrf2 qHTS screen for inhibitors: Validation (AID 493153; active = well fitted inhibition curve with a large enough effect in the main read-out, with a control signal flat, not every such curve was filed as active;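 as to activity change, negative = inhibition: A549 cells with ARE-driven firefly luciferase reporter reporting Nrf2 activity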); details: viability change: measured here: cytotoxicity max response
Summary of the method: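 Concentration-response on A549 ARE_Fluc reporter cells exposed 18-24 h at 37 C, 5% CO2. Cytotoxicity read first by CellTiter-Fluor fluorescence (Ex 405/Em 525), then Nrf2 inhibition by BugLite luminescence after 15 min.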

[10] = qHTS for Inhibitors of Cell Surface uPA Generation: Validation Assay (AID 493164);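 also: RAW 264.7 macrophage cells exposed to compound for 18 h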
Summary of the method: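 ATP-Lite luminescence read-out: ATP remains high when uPA activity-dependent LF translocation into the cytoplasm is blocked. RAW 264.7 cells, 18 h compound exposure at 37 C; 7-point titration, 2.45 nM to 38.3 uM final.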

[11] = biological target: Peptidyl-prolyl cis-trans isomerase NIMA-interacting 1 (Homo sapiens) (UniProt Q13526); assay: qHTS Validation Assay to Find Inhibitors of Pin1 (AID 504536; active = well fitted inhibition curve with a large enough effect in the polarisation, with a control signal flat, not every such curve was filed as active; the % refers to the polarisation; also: potency is read from the fitted curve at half-maximal effect)
Summary of the method: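 Fluorescence polarization competition: compounds (titration) displace HiFluor-488-labeled Pin1-1b peptide from Pin1 (0.3 uM final) in pH 7.5 HEPES buffer with DTT, 10 min at room temperature; %Activity normalized to no-enzyme wells, curves fitted.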

[12] = biological target: Parathyroid hormone/parathyroid hormone-related peptide receptor (Homo sapiens) (UniProt Q03431); assay: qHTS for PTHR1 Agonists: Optimization Screen against the NCGC LOPAC library (AID 1347079);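 also: GloSensor cAMP luminescence in HEK-293 GP2 cells expressing human PTHR1 with IBMX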
Summary of the method: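 HEK-293 GP2 cells, PTHR1 + GloSensor cAMP; 3000 cells/well, o/n. Luciferin + IBMX 0.5mM each (stock), 1 hr 37C. Cpd titration, 1 hr 37C. Lum after 15 min RT. Ctrl M-PTH(1-15) top 10uM.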

[13] = Validation qHTS assay for inhibitors of Activation Induced Cytidine Deaminase (AID): UDG Counterscreen signal (AID 1347427)
Summary of the method: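 Fluorescence at 560 nm excitation, 665 nm emission reports UDG signal after 250 mM NaOH (2x) addition and 30 min. Enzymes (AID 1 uM, UDG 2 U/mL, at 4/3x) preincubated 10 min with compound, then 4 h with 4x 250 nM DJC20/DJC23 substrate at room temperature.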

[14] = biological target: Single-stranded DNA cytosine deaminase (Homo sapiens) (UniProt Q9GZX7); assay: Validation qHTS assay for inhibitors of Activation Induced Cytidine Deaminase (AID): AID signal (AID 1347429); also: potency is read from the fitted curve at half-maximal effect
Summary of the method: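 Compounds (final up to 114 uM) preincubated with AID plus UDG; 250 nM DJC20/DJC23 substrate mix (4x stock) added, 4 hr at room temperature, then NaOH, 30 min. Read 1 fluorescence at 540 nm excitation, 590 nm emission.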

[15] = qHTS Assay for Lipid Storage Modulators (AID 1519; calls by dose curve); details: Drosophila S3 cells, BODIPY lipid droplet/cell ratio, laser cytometry, cells loaded with oleic acid; for activity change, negative = inhibition: at 57.5 µM (top of the series)
Summary of the method: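 Cells seeded at 5,000 per well were treated with compounds over a concentration series and loaded with oleic acid (400 uM, as added). Lipid droplet fluorescence (488 nm excitation, 500-530 nm channel) was read by laser-scanning cytometry and normalized to 20 uM Triacsin C.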

[16] = measured here: cell count channel max response
[17] = measured here: lipid channel max response

Chain of Methanococcus maripaludis chaperonin (MmCpn) (Q6LX38 1-543): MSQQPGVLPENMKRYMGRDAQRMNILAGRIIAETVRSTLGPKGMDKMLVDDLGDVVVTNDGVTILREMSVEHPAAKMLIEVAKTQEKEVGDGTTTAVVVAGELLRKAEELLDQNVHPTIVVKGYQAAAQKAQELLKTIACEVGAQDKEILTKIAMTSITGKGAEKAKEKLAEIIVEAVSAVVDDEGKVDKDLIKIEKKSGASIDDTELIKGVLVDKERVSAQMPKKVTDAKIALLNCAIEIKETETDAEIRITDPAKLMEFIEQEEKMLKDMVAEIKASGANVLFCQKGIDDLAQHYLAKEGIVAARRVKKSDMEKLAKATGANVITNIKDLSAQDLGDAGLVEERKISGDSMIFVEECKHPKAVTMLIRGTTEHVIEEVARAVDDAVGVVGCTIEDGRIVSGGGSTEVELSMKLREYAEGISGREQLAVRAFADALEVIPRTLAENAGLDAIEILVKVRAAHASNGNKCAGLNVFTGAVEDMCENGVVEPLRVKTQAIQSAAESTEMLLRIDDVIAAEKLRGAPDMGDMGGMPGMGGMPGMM
Chain of Single-stranded DNA cytosine deaminase (Homo sapiens) (Q9GZX7 whole entry, looked up): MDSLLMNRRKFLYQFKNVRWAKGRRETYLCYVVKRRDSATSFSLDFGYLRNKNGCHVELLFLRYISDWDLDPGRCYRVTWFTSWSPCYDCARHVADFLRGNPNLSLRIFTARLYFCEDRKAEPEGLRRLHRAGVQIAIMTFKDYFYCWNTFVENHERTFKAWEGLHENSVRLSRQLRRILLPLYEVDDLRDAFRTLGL
Chain of Peptidyl-prolyl cis-trans isomerase NIMA-interacting 1 (Homo sapiens) (Q13526 whole entry, looked up): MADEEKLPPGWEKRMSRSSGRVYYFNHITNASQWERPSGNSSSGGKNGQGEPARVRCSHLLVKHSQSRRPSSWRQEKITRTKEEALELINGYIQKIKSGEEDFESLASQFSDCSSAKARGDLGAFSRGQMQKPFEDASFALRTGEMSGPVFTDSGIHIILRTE
Chain of Tumor susceptibility gene 101 protein (Homo sapiens) (Q99816 whole entry, looked up, the tested form may be a part): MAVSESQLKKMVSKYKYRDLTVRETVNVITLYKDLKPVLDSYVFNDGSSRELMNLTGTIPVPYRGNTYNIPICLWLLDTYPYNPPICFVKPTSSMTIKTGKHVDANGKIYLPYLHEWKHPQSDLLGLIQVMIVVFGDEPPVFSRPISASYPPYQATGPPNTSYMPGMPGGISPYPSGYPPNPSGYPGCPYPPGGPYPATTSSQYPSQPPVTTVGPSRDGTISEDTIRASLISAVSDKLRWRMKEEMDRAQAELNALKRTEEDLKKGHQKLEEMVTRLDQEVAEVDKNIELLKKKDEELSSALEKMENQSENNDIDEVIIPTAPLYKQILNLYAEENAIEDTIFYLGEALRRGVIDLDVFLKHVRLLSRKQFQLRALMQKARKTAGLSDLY
Chain of Beta-2 adrenergic receptor (Homo sapiens) (P07550 whole entry, looked up): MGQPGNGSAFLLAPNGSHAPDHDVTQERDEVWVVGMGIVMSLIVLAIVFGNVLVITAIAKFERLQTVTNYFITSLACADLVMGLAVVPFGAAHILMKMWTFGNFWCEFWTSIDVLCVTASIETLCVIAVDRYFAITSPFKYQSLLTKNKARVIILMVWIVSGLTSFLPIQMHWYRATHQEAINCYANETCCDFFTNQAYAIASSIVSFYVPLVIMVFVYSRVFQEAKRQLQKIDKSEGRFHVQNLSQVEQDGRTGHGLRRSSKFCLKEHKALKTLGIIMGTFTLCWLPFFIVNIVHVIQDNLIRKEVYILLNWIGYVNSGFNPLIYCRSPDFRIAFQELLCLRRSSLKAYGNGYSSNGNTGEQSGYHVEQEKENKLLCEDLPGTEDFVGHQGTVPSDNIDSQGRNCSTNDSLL
Chain of Ubiquitin carboxyl-terminal hydrolase 2 (Homo sapiens) (O75604 whole entry, looked up): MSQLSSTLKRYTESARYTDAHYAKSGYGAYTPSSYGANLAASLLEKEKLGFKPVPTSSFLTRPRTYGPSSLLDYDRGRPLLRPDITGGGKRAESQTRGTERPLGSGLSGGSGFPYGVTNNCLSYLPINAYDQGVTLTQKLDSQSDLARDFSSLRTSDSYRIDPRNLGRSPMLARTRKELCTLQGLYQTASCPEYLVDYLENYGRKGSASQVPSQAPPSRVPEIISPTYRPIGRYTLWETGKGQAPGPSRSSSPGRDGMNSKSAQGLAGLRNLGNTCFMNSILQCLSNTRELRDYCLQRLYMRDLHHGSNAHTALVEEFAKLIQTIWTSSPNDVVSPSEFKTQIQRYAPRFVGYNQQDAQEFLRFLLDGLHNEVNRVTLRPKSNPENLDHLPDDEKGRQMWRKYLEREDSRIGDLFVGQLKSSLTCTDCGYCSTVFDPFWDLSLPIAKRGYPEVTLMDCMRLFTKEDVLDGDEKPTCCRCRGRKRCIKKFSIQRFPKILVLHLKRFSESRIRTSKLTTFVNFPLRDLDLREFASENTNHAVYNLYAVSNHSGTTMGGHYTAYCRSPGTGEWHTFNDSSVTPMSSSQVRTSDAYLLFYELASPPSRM
Chain of Parathyroid hormone/parathyroid hormone-related peptide receptor (Homo sapiens) (Q03431 whole entry, looked up): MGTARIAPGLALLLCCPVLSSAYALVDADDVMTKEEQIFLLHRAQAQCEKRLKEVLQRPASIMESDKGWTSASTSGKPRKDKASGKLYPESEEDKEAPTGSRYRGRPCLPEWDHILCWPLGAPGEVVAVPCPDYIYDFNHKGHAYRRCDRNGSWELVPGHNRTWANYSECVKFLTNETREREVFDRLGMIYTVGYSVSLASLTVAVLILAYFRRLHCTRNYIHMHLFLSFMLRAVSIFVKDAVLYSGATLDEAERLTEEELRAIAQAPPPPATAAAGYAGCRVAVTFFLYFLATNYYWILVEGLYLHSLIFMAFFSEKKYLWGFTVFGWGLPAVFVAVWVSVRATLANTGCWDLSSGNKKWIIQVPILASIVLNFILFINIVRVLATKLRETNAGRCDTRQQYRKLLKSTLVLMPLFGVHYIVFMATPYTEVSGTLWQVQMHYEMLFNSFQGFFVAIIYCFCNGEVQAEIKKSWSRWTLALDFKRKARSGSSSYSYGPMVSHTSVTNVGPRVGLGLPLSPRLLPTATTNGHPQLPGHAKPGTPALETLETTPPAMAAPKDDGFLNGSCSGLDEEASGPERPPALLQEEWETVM
Chain of Glutathione peroxidase 1 (Homo sapiens) (P07203 whole entry, looked up): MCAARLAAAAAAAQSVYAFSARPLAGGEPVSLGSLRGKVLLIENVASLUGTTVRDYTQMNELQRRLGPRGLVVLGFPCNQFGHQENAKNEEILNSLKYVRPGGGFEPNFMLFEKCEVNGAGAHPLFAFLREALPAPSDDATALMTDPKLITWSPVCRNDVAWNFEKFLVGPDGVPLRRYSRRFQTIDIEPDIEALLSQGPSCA
Chain of Atrial natriuretic peptide receptor 1 (Homo sapiens) (P16066 whole entry, looked up): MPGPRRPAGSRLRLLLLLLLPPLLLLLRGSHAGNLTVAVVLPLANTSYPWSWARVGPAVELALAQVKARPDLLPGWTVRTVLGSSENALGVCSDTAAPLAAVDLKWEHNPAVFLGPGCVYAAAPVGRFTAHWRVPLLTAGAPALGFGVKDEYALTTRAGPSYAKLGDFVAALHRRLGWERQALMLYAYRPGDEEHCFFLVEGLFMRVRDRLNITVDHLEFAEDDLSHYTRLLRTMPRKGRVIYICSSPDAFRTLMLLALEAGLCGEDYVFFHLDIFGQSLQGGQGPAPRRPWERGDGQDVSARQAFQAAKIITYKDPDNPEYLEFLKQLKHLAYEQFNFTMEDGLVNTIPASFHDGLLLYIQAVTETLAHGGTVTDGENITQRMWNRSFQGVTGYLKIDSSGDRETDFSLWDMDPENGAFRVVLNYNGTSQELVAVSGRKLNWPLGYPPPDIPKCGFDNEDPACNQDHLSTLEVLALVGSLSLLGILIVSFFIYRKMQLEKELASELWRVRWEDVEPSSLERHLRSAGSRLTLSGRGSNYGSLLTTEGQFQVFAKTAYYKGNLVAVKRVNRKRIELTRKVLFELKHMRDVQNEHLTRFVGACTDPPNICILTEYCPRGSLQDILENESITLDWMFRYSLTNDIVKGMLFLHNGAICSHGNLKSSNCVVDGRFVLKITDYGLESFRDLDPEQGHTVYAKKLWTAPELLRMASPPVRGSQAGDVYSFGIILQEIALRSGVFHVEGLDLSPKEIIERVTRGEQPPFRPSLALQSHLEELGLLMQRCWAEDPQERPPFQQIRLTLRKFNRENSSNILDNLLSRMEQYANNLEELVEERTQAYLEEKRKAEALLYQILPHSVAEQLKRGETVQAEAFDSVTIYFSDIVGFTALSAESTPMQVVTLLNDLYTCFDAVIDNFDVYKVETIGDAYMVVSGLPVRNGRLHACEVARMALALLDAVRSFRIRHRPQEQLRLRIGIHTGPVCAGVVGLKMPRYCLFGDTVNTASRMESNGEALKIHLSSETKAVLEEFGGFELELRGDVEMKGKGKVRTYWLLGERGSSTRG

For `CC(C)n1nc(Cc2cccc3ccccc23)c2c(N)ncnc21`, the Potency [1] was 18.4 µM (active) and the Potency [2] was “inactive”.
For `Cc1ccc(OCCSc2ncccn2)c(Br)c1`, the Potency [1] was “inactive” and the Potency [2] was “inactive”.
For `N#Cc1ccc2c(c1)C[C@]1(CCCCN3C(=O)c4ccccc4C3=O)OC3=C(C(=O)OC4(CCCCC4)C3)[C@H]2O1`, the Potency [3] was “inactive”.
For `CC[N+](CC)(CC)CC`, the Potency [4] was “inactive”, the Potency [5] was “inactive” and the outcome [6] was “inactive”. For the same compound, the outcome [7] was “inactive”, the outcome [8] was “inactive” and the outcome [9] was “inactive”. The viability change [9] was -5.41%, the outcome [10] was “inactive” and the Potency [11] was “inactive”. The outcome [12] was “inactive”, the outcome [13] was “inactive” and the Potency [14] was “inactive”. The Potency [2] was “inactive”.
For `CN[C@@H]1C[C@H]2O[C@@](C)([C@@H]1OC)n1c3ccccc3c3c4c(c5c6ccccc6n2c5c31)C(=O)N[C@H]4O`, the Potency [1] was 0.841 µM (active) and the outcome [2] was “inactive [at 9.52 µM]”.
In the case of `Cc1cccc(/C=C/c2ccccc2)n1`, the activity change, negative = inhibition [15] is reported as 1.78% (inactive), the max response [15, 16] is reported as 54.4% and the max response [15, 17] is reported as 55.9%. The Potency [4] was “inactive”, the Potency [5] was “inactive” and the outcome [6] was “inactive”. The outcome [7] was “inactive”, the outcome [8] was “inactive” and the outcome [9] was “inactive”. The viability change [9] was -2.71%, the outcome [10] was “inactive” and the Potency [11] was “inactive”. For the same compound, the outcome [12] was “inactive”, the outcome [13] was “inactive” and the Potency [14] was “inactive”. For the same compound, the Potency [2] was “inactive”.
With `COc1cc2ncnc(Sc3nnc(C)s3)c2cc1OC` the Potency [1] was 16.4 µM (active) and the Potency [2] was “inactive”.
For `COC1=C(C(=O)c2ccccc2)C(=O)[C@@]2(CC=C(C)C)C[C@H](C(=O)OCC(F)(F)F)C(C)(C)[C@@]1(CC=C(C)C)C2=O`, the Potency [3] was “inactive”.
In the case of `COc1cc(/C=C\c2ccc(O)cc2)cc(OC)c1`, the Potency [1] is reported as “inactive” and the Potency [2] is reported as “inactive”.
With `O=Nc1c(-c2c(O)[nH]c3ccccc23)[nH]c2ccccc12` the Potency [4] was “inactive”, the Potency [5] was “inactive” and the outcome [6] was “inactive”. For the same compound, the outcome [7] was “inactive”, the outcome [8] was “inactive” and the outcome [10] was “inactive”. For the same compound, the Potency [11] was “inactive”, the outcome [12] was “inactive” and the outcome [13] was “inactive”. The Potency [14] was “inactive” and the Potency [2] was “inactive”.
For `NS(=O)(=O)c1ccc(N=Nc2c(O)[nH]c3ccc(Br)cc23)cc1`, the Potency [1] was 11.6 µM (active) and the Potency [2] was “inactive”.
For `S=C(Nc1ccccc1)Nc1nccs1`, the activity change, negative = inhibition [15] was -0.0683% (inactive), the max response [15, 16] was -12.9% and the max response [15, 17] was -14.9%. For the same compound, the Potency [4] was “inactive”, the Potency [5] was “inactive” and the outcome [6] was “inactive”. For the same compound, the outcome [7] was “inactive”, the outcome [8] was “inactive” and the outcome [9] was “inactive”. For the same compound, the viability change [9] was -0.228%, the outcome [10] was “inactive” and the Potency [11] was “inactive”. For the same compound, the outcome [12] was “inactive”, the outcome [13] was “inactive” and the Potency [14] was “inactive”. For the same compound, the Potency [2] was “inactive”.
For `CCCCCCCCCCC(O)C1C=CC2C(=O)N(c3ccccc3)C(=O)C2N1Nc1ccc([N+](=O)[O-])cc1` (stereo not drawn), the Potency [1] was “inactive” and the Potency [2] was “inactive”.
For `COc1ccc(-c2nc(-c3ccccc3)c(NCc3ccccc3)o2)cc1`, the Potency [3] was “inactive”.
In the case of `CCc1ccc(/C=C2/SC(=S)NC2=O)cc1`, the Potency [4] is reported as “inactive”, the Potency [5] is reported as “inactive” and the outcome [6] is reported as “inactive”. For the same compound, the outcome [7] was “inactive”, the outcome [8] was “inactive” and the outcome [10] was “inactive”. The Potency [11] was “inactive”, the outcome [12] was “inactive” and the outcome [13] was “inactive”. The Potency [14] was “inactive” and the Potency [2] was “inactive”.
For `O=C(c1ccc(-c2ccc(Cl)cc2)o1)N(Cc1ccccn1)c1ccc(N2CCNCC2)cc1`, the Potency [1] was “inactive” and the Potency [2] was “inactive”.
With `C1CCC(N=C(NC23CC4CC(CC(C4)C2)C3)N2CCOCC2)CC1` the activity change, negative = inhibition [15] was 1.57% (inactive), the max response [15, 16] was -18.7% and the max response [15, 17] was -17.8%. The Potency [4] was “inactive”, the Potency [5] was “inactive” and the outcome [6] was “inactive”. For the same compound, the outcome [7] was “inactive”, the outcome [8] was “inactive” and the outcome [9] was “inactive”. The viability change [9] was 4.19%, the outcome [10] was “inactive” and the Potency [11] was “inactive”. For the same compound, the outcome [12] was “inactive”, the outcome [13] was “inactive” and the Potency [14] was “inactive”.
For `Nc1c(S(=O)(=O)O)cc(Nc2ccc(Nc3nc(Cl)nc(Nc4ccc(S(=O)(=O)O)cc4)n3)c(S(=O)(=O)O)c2)c2c1C(=O)c1ccccc1C2=O`, the activity change, negative = inhibition [15] was -0.911% (inactive), the max response [15, 16] was -15% and the max response [15, 17] was -16.5%. The Potency [4] was “inactive”, the Potency [5] was 4.65 µM (active) and the outcome [6] was “inactive”. The outcome [7] was “inactive”, the outcome [8] was “inactive” and the outcome [10] was “inactive”. For the same compound, the Potency [11] was 2.39 µM (active), the outcome [12] was “inactive” and the outcome [13] was “inactive”. The Potency [14] was 28.2 µM (active) and the Potency [2] was “inactive”.
With `COC1=C[C@H](C(=O)NC2CCN(Cc3ccccc3)CC2)C(C)C(c2ccccc2)CC1=O` (stereo partly drawn) the Potency [3] was “inactive”.
For `O=C1c2ccccc2C(=O)c2c(NCCc3ccc(O)cc3)ccc(NCCc3ccc(O)cc3)c21`, the Potency [4] was 4.65 µM (active), the Potency [5] was “inactive” and the outcome [6] was “inactive”. The outcome [7] was “inactive”, the outcome [8] was “inactive” and the outcome [10] was “inactive”. The Potency [11] was “inactive”, the outcome [12] was “inactive” and the outcome [13] was “inactive”. The Potency [14] was “inactive” and the Potency [2] was “inactive”.
In the case of `O=C1NCCCc2c1oc1ccc(O)cc21`, the Potency [1] is reported as “inactive” and the Potency [2] is reported as “inactive”.
For `O=C1Nc2ccccc2[C@@]12O[C@H](COc1ccccc1)CC1=C2CCC1`, the Potency [3] was “inactive”.
With `O=C1O[C@H](C(O)CO)C(=O)C1=O` (stereo partly drawn) the Potency [1] was “inactive” and the Potency [2] was “inactive”.
With `Cn1c(CNc2cccc(C(=O)NCc3ccccc3C(F)(F)F)c2)nnc1-c1ccncc1` the Potency [1] was “inactive” and the Potency [2] was “inactive”.
In the case of `CCN1C(=NCCc2cccs2)N[C@@H](CCc2ccccc2)[C@H](C(=O)NCCc2cccs2)[C@H]1C`, the Potency [3] is reported as “inactive”.
In the case of `Cc1cncc2cccc(S(=O)(=O)N3CCCNC[C@@H]3C)c12`, the Potency [1] is reported as 1.64 µM (active) and the Potency [2] is reported as “inactive”.
For `CC(CCN1CCCc2nc(C)c(C)cc21)=NO[C@H](C)CN1CCCc2nc(C)c(C)cc21`, the Potency [3] was “inactive”.
